Our source for the outcome and AC50 values is PubChem BioAssay (EPA / NIEHS).

Calls of active or inactive are those of the source. The calls were made as follows: active = hit-call score of the fitted dose curve at least 0.9, where 1 is the maximum; inactive = score below 0.9.

A short description of the test: ATG_ERE_CIS: Attagene CIS-FACTORIAL HepG2 Assay for Estrogen Response Element (ERE) (AID 2282940). Conditions: HepG2 ERE cis-reporter, Attagene RNA transcript; actives raise or lower the signal. The procedure: ATG_CIS is a cell-based, multiplexed-readout assay that uses HepG2, a human liver cell line, with measurements taken at 24 hours after chemical dosing in a 24-well plate.ATG_ERE_CIS is one of 52 assay component(s) measured or calculated from the ATG_CIS assay. It is designed to make measurements of mRNA induction, a form of inducible reporter, as detected with fluorescence intensity signals by Reverse transcription polymerase chain reaction (RT-PCR) and Capillary electrophoresis technology.Data from the assay component ATG_ERE_CIS was analyzed into 1 assay endpoint. This assay endpoint, ATG_ERE_CIS, was analyzed with bidirectional fitting relative to DMSO as the negative control and baseline of activity. Using a type of inducible reporter, measures of mRNA for gain or loss-of-signal activity can be used to understand the reporter gene at the transcription factor-level as they relate to the gene ESR1. Furthermore, this assay endpoint can be referred to as a primary readout, because this assay has produced multiple assay endpoints where this one serves a reporter gene function. To generalize the intended target to other relatable targets, this assay endpoint is annotated to the nuclear receptor intended target family, where the subfamily is steroidal.
Human liver HepG2 cells are transiently transfected with multiple reporter transcription units (MRTUs) in 6-well plates using FuGene 6 reagent (Roche; 3 ml FuGene/1 mg DNA). The MRTU constructs are regulated by a cis-regulating element (promoter). […] A major difference between the CIS and TRANS system is that in CIS activities of endogenous TFs are measured, whereas the TRANS assay evaluates changes in activities of exogenous, chimeric NR-Gal4 proteins. […] At the end of 24 hour incubation, total RNA was isolated using TriZol reagent (Invitrogen). The isolated RNA is then reverse-transcribed using oligo(dT) primer and Mo-MLV reverse transcriptase (Invitrogen) with DNAse I (Ambion) treatment for 30 min. The one-tenth of the produced cDNA was amplified by PCR using Taq DNA polymerase (Invitrogen) and two reporter sequence-specific primers. The PCR products were fluorescently labeled by primer extension with 6-arboxyfluorescein (6-FAM) 5'-labeled reporter sequence-specific primer (2 min at 95 C, 20 s at 68 C and 10 min at 72 C) and these products were digested with 5U of HpaI (New England Biolabs) for 2h at 37 C. The fragments were purified using Qiaquick PCR columns (Qiagen), analyzed on an ABI 3130xL genetic analyzer (Applied Biosystems) with peak positions identified by using a set of X-rhodamine (ROX)-labeled MapMarker1000 molecular weight standards (BioVentures). The raw capillary electrophoresis data was processed using Attagraph software (Attagene).
Consider `CCOC(=O)C1=NN(c2ccc(Cl)cc2Cl)C(C)(C(=O)OCC)C1` (stereo not given), for which the call was inactive. Still for that read-out and setting: as for `CC(=O)OC1CCCCC1C(C)(C)C` (stereo not given), the entry is “inactive”; as for `CC1OC(=O)C(C)OC1=O` (stereo not given), “inactive”. Still for that read-out and setting: as for `CCC(C)C(=O)OCCc1ccccc1` (stereo not given), the entry is “inactive”. Same read-out and setting: as for `CCCC(C)C(=O)OCC` (stereo not given), the entry is “inactive”; as for `CC=CC(=O)OCC(C)C`, “inactive”; as for `CC(c1cc(C(C)(C)C)cc(C(C)(C)C)c1O)c1cc(C(C)(C)C)cc(C(C)(C)C)c1O`, “inactive”. Take `CCCCCCCCCCCCc1ccc(O)cc1`: the AC50 is 0.146 µM (active). As for `Nc1ccc(Cl)c(N)c1`, the outcome was inactive. The same measure, in the same setting: as for `O=C1c2ccccc2C(=O)c2cc(S(=O)(=O)O)ccc21`, the entry is “inactive”; as for `CCCCCC[C@@H](O)C/C=C\CCCCCCCC(=O)OCC(O)CO` (stereo not given in full), “inactive”.

Take `CC(=O)c1ccccc1O`: the result was inactive. On the same count and under the same terms, as for `CC(C)CC(=O)OCc1ccccc1`, the entry is “inactive”; as for `CC1=C(O)C(=O)C(C)O1` (stereo not given), “inactive”. For the compound `CC1=CC(C)C(C=O)CC1` (stereo not given), the AC50 is 27.2 µM (active). `CCCCCCCCC(CO)CCCCCC` (stereo not given): the outcome was inactive.

As for `COc1cc(C)ccc1O`, the compound was classed as inactive. For `O=S(=O)(O)c1ccc(N=Nc2c(O)ccc3ccccc23)cc1`, the AC50 is 33.5 µM (active). With `CC(C)=CCCC(C)=CC#N`, the AC50 was 172 µM (active). As to `CC(=O)/C=C/C1C(C)=CCCC1(C)C` (stereo not given), the AC50 is 44.7 µM (active). As to `N=C1C=CC(=C(c2ccc(N)cc2)c2ccc(N)cc2)C=C1`, the call was inactive. On the same count and under the same terms, as for `CCC(C)(O)CCCC(C)C` (stereo not given), the entry is “inactive”. Consider `CCC(C)C(=O)OC` (stereo not given), for which the compound was classed as inactive.

In the case of `CC/C=C\C/C=C\C/C=C\CCCCCCCC(=O)OC`, the AC50 is 38.9 µM (active).

Consider `C=CC(=O)OCCCCCCCC(C)C`, for which the AC50 is 100 µM (active). Still for that read-out and setting: as for `Cc1ccc(C)c(OCCCC(C)(C)C(=O)O)c1`, the figure is 75.2 µM (active). On to `Cc1c[nH]c(=O)[nH]c1=O`, for which the outcome was inactive. Consider `CCOC(=O)C1=NOC(c2ccccc2)(c2ccccc2)C1`, for which the result was inactive. The same measure, in the same setting: as for `CC(=O)OC1CCCCC1`, the entry is “inactive”; as for `Clc1cccnc1`, “inactive”. Still for that read-out and setting: as for `Cc1ccc([N+](=O)[O-])cc1N`, the entry is “inactive”. For `C=CC(=O)NC(C)(C)C`, the compound was called inactive.

As for `Cc1c(Cl)cccc1Cl`, the result was inactive. For the compound `CC1C(C)(C)C2=C(C(=O)CCC2)C1(C)C` (stereo not given), the AC50 is 26.6 µM (active). Take `Oc1c(Cl)cc(Cl)c(Cl)c1Cl`: the outcome was inactive. In the case of `CC(C)(O)Cc1ccccc1`, the compound was called inactive. Still for that read-out and setting: as for `N#CC1(N)CCCCC1`, the entry is “inactive”; as for `CC12CCC(CC1)C(C)(C)O2`, “inactive”.

`CC(Cl)COP(=O)(OCC(C)Cl)OCC(C)Cl` (stereo not given): the result was inactive. With `CCCCCCC=O`, the AC50 was 26.7 µM (active).

The term AC50 denotes the concentration giving half of the maximal activity seen.
